Test results: PubChem BioAssay (NCATS)
Inconclusive results are not listed. A call without a number means that no potency is given here. Activity calls are given as the source filed them. Calls follow the shape of the dose curve; as a rule, active = well fitted inhibition curve with a large enough effect; inconclusive = small, poorly fitted or top-dose-only effect; inactive = flat fitted curve, though single readings scatter.

What follows are molecules tested on CRL-7250 (assay: qHTS assay to identify novel small-molecules to repurpose for Merkel cell carcinoma treatment (AID 1296009; also: nearly all actives have a fitted effect of over 60% in size)). Conditions: MCC and control cell lines, CellTiter-Glo viability, 72 h; series mostly up to 92 µM.
Summary of the method: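 Viability readout: ATP luminescence (CellTiter-Glo) after 72 hr drug exposure at 37 degree celsius. Dose-response format was 8 points for NPC and 11 points for MIPE; data normalized to in-plate controls.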
With `CC1(C)CC[C@]2(C(=O)O[C@@H]3O[C@H](CO)[C@@H](O)[C@H](O)[C@H]3O)CC[C@]3(C)C(=CCC4[C@@]5(C)C[C@@H](O)[C@H](O)C(C)(C)C5[C@H](O)C[C@]43C)[C@@H]2[C@@H]1O` (stereo partly specified) the Potency was “inactive”. In the case of `CCOc1ncc(S(=O)(=O)N2CCN(CC)CC2)cc1-c1nc2c(CC)n(CCOC)nc2c(=O)[nH]1`, the Potency is reported as “inactive”. `Cc1ccc(-c2ccc3c(ccc4sc5c(c43)NC[C@@H](C)NC5=O)n2)cn1` was tested, and the Potency was “inactive”. In the case of `CC1=CC2/C=C(\C)CCC(O)C(=O)C(O)CC(=O)C23C(=O)NC(CC(C)C)C3C1C` (stereo unspecified), the Potency is reported as “inactive”. For `C=C1CCC2C(C)(C)C(O)CCC2(C)C1CCC(C)CCOC(C)=O` (stereo unspecified), the Potency was “inactive”. For `CCCCc1c(-c2ccc(OC)cc2)[nH]c2nccnc12`, the Potency was “inactive”. In the case of `CC(C)CC(=O)n1cc(C(N)=O)c(=O)cc1C(O)c1ccccc1` (stereo unspecified), the Potency is reported as “inactive”. `COC(=O)C(CC1(O)c2ccccc2N2C(=O)C(CC(C)C)NC21)n1cnc2ccccc2c1=O` (stereo unspecified) was tested, and the Potency was “inactive”. For `Cc1c(N2C(=O)c3ccc(C(=O)O)cc3C2=O)c(=O)n(-c2ccccc2)n1C`, the Potency was “inactive”. `COC(=O)C1=COC(O[C@@H]2O[C@H](CO)[C@@H](O)[C@H](O)[C@H]2O)[C@H]2[C@@H]1[C@H](OC(=O)CCc1ccc(O)cc1)C[C@]2(C)O` (stereo partly specified) was tested, and the Potency was “inactive”. In the case of `CCN(CCN(C)C)C(=O)CNCc1cc(C(N)=O)ccn1`, the Potency is reported as “inactive”. For `CC(C)CCC[C@@H](C)[C@H]1CC[C@H]2[C@@H]3CC=C4C[C@@H](OC(=O)NCCN(C)C)CC[C@]4(C)[C@H]3CC[C@]12C`, the Potency was “inactive”. For `OC1COC(OCC2OC(OCCc3ccccc3)C(O)C(O)C2O)C(O)C1O` (stereo unspecified), the Potency was “inactive”. For `CC(C)=CCC[C@](C)(O[C@@H]1O[C@H](CO[C@@H]2OC[C@@H](O)[C@H](O)[C@H]2O)[C@@H](O)[C@H](O)[C@H]1O)[C@H]1CC[C@]2(C)[C@@H]1[C@H](O)C[C@@H]1[C@@]3(C)CC[C@H](O[C@@H]4O[C@H](CO)[C@@H](O)[C@H](O)[C@H]4O[C@@H]4O[C@H](CO)[C@@H](O)[C@H](O)[C@H]4O)C(C)(C)[C@@H]3CC[C@]12C`, the Potency was “inactive”. `C[C@@H](c1ccccc1)N(C(N)=NC#N)c1cccc2ncccc12` was tested, and the Potency was “inactive”. For `CC(=O)OC[C@@]12[C@H](O)C[C@@H](C)[C@]3(C[C@@H](c4ccoc4)OC3=O)[C@H]1C[C@H](O)C[C@]21CO1`, the Potency was “inactive”. In the case of `CC(/C=C/[C@]1(O)[C@@]2(C)CO[C@@]1(C)C[C@@H](O)C2)=C\C(=O)O[C@@H]1O[C@H](CO)[C@@H](O)[C@H](O)[C@H]1O`, the Potency is reported as “inactive”. With `C[C@@H](NC(=O)C(=O)c1c[nH]c2ccc([N+](=O)[O-])cc12)c1ccccc1` the Potency was “inactive”. `CC(=O)c1ccc(O[C@@H]2OC[C@@H](O)[C@H](O)[C@H]2O[C@]2(CO)O[C@H](CO)[C@@H](O)[C@@H]2O)c(O)c1` was tested, and the Potency was “inactive”. `COc1ccc(CN2C(=O)C(=O)c3cc(S(=O)(=O)N4CCC[C@H]4COc4cccnc4)ccc32)cc1` was tested, and the Potency was “inactive”. `CC(=O)[C@H]1CC[C@H]2[C@@H]3CC=C4C[C@@H](OS(=O)(=O)O)CC[C@]4(C)[C@H]3CC[C@]12C` was tested, and the Potency was “inactive”. In the case of `CCn1nnnc1NCc1ccc(C(C)C)cc1`, the Potency is reported as “inactive”. For `COc1cc(C2c3cc(O)c(OC)cc3CC(CO)C2CO)ccc1O` (stereo unspecified), the Potency was “inactive”. For `C[C@H]1[C@H](C)CC[C@]2(C(=O)O)CC[C@]3(C)C(=CCC4[C@@]5(C)C[C@@H](O)[C@H](O)C(C)(C)C5CC[C@]43C)[C@H]12` (stereo partly specified), the Potency was “inactive”. In the case of `N[C@@]1(C(=O)O)CC[C@H]2[C@H](C(=O)O)[C@H]21`, the Potency is reported as “inactive”. With `O=C(O)c1ccc(OC2OC(CO)C(O)C(O)C2O)cc1` (stereo unspecified) the Potency was “inactive”.
